Results on 14 molecules are retold here after PubChem BioAssay (NCI).

Holding throughout (experiment): NCI-60 one-dose screen, 48 h (100 = growth as untreated, 0 = no growth, -100 = all killed)
What all share (conditions): 10 µM unless noted

Assay [1] deals with HCT-15 colon.
Assay [2] has as its system HT29 colon.
Assay [3] relates to SNB-75 CNS.
The test system of assay [4] is SNB-19 CNS.
Assay [5] deals with U251 CNS.
Assay [6] has as its system PC-3 prostate.
The test system of assay [7] is SK-MEL-5 melanoma.
The subject of assay [8] is UACC-62 melanoma.
Assay [9] concerns LOX IMVI melanoma.
In assay [10] the test system is SK-MEL-28 melanoma.

This is part of a sample that, as a whole, favours compounds with a hit. Of some 83,000 tested, about 20% had one in any assay.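 The endpoint reported here, percent growth, reads 100 for growth as untreated, 0 for no net growth and -100 for all cells dead.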 Unmarked numbers belong to inactive results. Calls of active or inactive are those of the source. The calls were made as follows: active = growth percent below 10; inactive = the rest.

Regarding `NS(=O)(=O)c1ccc(CCNC(=O)/C=C/c2ccc(Cl)cc2)cc1`, the growth was 98.5% in assay [1]; 95.7% in [2]; 85.2% in [3]; 99% in assay [4]; 97.8% in assay [5]; 87.1% in assay [6]. Besides, the growth in assay [7] was 105%; in assay [8] it was 104%; in assay [9] it was 99.1%; in assay [10], 104%.
Regarding `Cc1nnc2nc(N)[nH]n2c1=O`, the growth in assay [1] was 99.4%; in assay [2], 104%; in assay [3], 93.7%; in assay [4], 117%; in assay [5], 99%; in assay [6], 98%. Besides, the growth in assay [7] is 106%; in assay [8], 115%; in [9], 94.7%; in assay [10], 109%.
Turning to `[B-][N+](CC)(CC)c1ccccc1`, the growth in assay [1] was 100%; in assay [2] it was 107%; in assay [3], 84.1%; in [4] it was 105%; in [5], 99%; in [6], 99.4%. For the same molecule, the growth was 104% in assay [7], 111% in [8], 109% in assay [9] and 99.7% in assay [10].
In the case of `COC(=O)[C@]12CC[C@@H](C)[C@H](C)[C@@H]1C1=CC[C@@H]3[C@@]4(C)C(c5ncon5)=C[C@@](C)(CO)C4=CC[C@@]3(C)[C@]1(C)CC2`, the growth in assay [1] is -64.9% (active); in assay [2], -68.2% (active); in assay [3], 55.5%; in assay [4], 6.01% (active); in [5], -59.5% (active); in assay [6], -12.7% (active). Further, in assay [7], the growth is -71.6% (active).
Consider `O=C(c1ccccc1)C(CN1CCOCC1)c1ccccc1` (configuration not stated), for which the growth was 1.74% (active) in assay [1]; -67% (active) in assay [2]; 51.8% in assay [3]; 78.3% in [4]; 19.3% in assay [5]; 48.7% in assay [6]. Further, the growth in [7] is 44.5%; in assay [8] it was 22.4%; in assay [9], -34.7% (active); in assay [10], 68.6%.
In the case of `Nc1c(C(=O)Nc2cccc(Cl)c2)sc2ncc(Cl)cc12`, the growth is 80.7% in assay [1]; 90.3% in [2]; 59.6% in assay [3]; 105% in assay [4]; 10.6% in [5]; 95.7% in assay [6]. The growth was 94.3% in assay [7], 95.5% in assay [8], 44.8% in assay [9] and 91.7% in assay [10].
In the case of `CCCC(=O)N1CCCCC1CC` (configuration not stated), the growth in assay [1] was 99.4%; in assay [2] it was 106%; in [3], 92%; in assay [4], 112%; in [5], 91.8%; in assay [6] it was 92.5%. In addition, the growth in assay [7] is 117%; in [8] it was 111%; in assay [9], 105%; in assay [10], 112%.
For `NC1=NN(c2ccccc2)C(=O)/C1=C/c1ccc(Cl)cc1`, the growth was 99.4% in assay [1]; 102% in assay [2]; 105% in [3]; 96.9% in assay [4]; 98.1% in [5]; 82.8% in [6]. In addition, the growth was 101% in assay [7], 81.2% in assay [8] and 95% in assay [10].
`OCC12CCCC(CO)(COC1)C2O` (configuration not stated): the growth was 106% in assay [1]; 105% in [2]; 96.4% in assay [3]; 116% in [4]; 99.2% in assay [5]; 99.7% in assay [6]. In addition, the growth in [7] is 99.8%; in assay [8] it was 107%; in assay [9], 98.6%; in [10] it was 107%.
Regarding `O=C1c2ccccc2C(=Cc2ccccc2)c2ccccc21`, the growth in assay [1] is 7.88% (active); in assay [2] it was 0.453% (active); in [3], -40.9% (active); in [4] it was 24.8%; in assay [5] it was 6.21% (active); in [6] it was 31.8%. Moreover, the growth is 13.7% in [7], 23.9% in assay [8], 4.62% (active) in assay [9] and 18.3% in [10].
`COc1cc(-c2cc(-c3nc4ccc(F)cc4[nH]3)[nH]n2)cc(OC)c1OC`: the growth in assay [1] is 24.1%; in assay [2], 69.3%; in [3], 15.2%; in assay [4] it was 70.8%; in assay [5], 46.2%; in assay [6], -18.1% (active). The growth in assay [7] was -50.2% (active); in [8] it was -25.4% (active); in [10], 7.54% (active).
For `COC(=O)c1cc(=O)nc(N/N=C/c2ccc(C)cc2)s1`, the growth was 86.2% in [1]; 104% in assay [2]; 91.7% in assay [3]; 109% in assay [4]; 107% in assay [5]; 91.2% in assay [6]. Also, the growth in assay [7] is 98.9%; in assay [8] it was 115%; in assay [10] it was 104%.
Turning to `Nc1ccc(Br)cn1`, the growth was 102% in assay [1]; 104% in [2]; 87.3% in assay [3]; 107% in assay [4]; 108% in assay [5]; 98.9% in [6]. Further, the growth was 100% in assay [7], 97.3% in assay [8] and 107% in assay [10].
Regarding `Cn1c2c(c3ccc(Cl)cc31)-n1cccc1C2=O`, the growth in [1] is 83.5%; in assay [2], 70.8%; in assay [3] it was 87.5%; in assay [4], 85.5%; in assay [5] it was 89.3%; in assay [6] it was 101%. Also, the growth in assay [7] is 98.4%; in assay [8], 89.8%; in assay [10], 109%.
